# Source: PubChem BioAssay (NCATS)
# Records with an inconclusive call do not appear. A call without a number means that no potency is given here. Active and inactive are the calls of the source. Calls follow the shape of the dose curve; as a rule, active = well fitted curve in the direction sought with a large enough effect; inconclusive = small, poorly fitted or top-dose-only effect, or another doubt; inactive = no such curve, though single readings can be large; an effect the other way counts as inactive or inconclusive. Starred links: 1 amine or outer side, 2 acyl side, 3 side chain; linkers in the order of their positions; H or OH if unused. Positions of bridges follow the written chain, without caps; N, C: chain ends. Non-standard residues stand in square brackets, D forms with d. Residues, ends and D or L forms follow the SMILES beside them. ξ: configuration not given here. *: point of attachment. X3 = C[C@@H](Oc1ccc([C@H](N[*:1])C(=O)[*:2])cc1)[C@]1(/C=C\C(=O)[*:3])CO1; d(aIle) = CC[C@H](C)[C@@H](N)C(=O)O; X2 = CC(C)[C@@H](O)C(C)C(=O)*; ξNMeF = CNC(Cc1ccccc1)C(=O)O; ξT = CC(O)C(N)C(=O)O; ξS = NC(CO)C(=O)O
# How the values were obtained:
# [1] = HEK293 18hr Apoptosis Induction qHTS against the NCATS CANVASS Library (AID 1347357)
# In short: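 HEK293 cells (500 per well, DMEM with 10% FBS) were treated with natural products, incubated 18 hours at 37 degrees C, then caspase-3/7 activity was read by Caspase-Glo luminescence after 15 min at room temperature.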
# [2] = HPAF-II 12hr Apoptosis Induction qHTS against the NCATS CANVASS Library (AID 1347358)
# In short: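 HPAF-II cells (500/well, DMEM + 10% FBS) were exposed to compounds for 12 hours at 37 degrees C. Caspase-3/7 activity was then read by Caspase-Glo 3/7 luminescence after 15 min at room temperature.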
# [3] = HEK293 24hr Apoptosis Induction qHTS against the NCATS CANVASS Library (AID 1347359)
# In short: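 HEK293 cells, 500 per well, exposed to an 11-point compound series for 24 hours at 37 degrees C. Caspase 3/7 activity read by Caspase-Glo luminescence (DEVD substrate) after 15 min at room temperature.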
# [4] = HPAF-II 18hr Apoptosis Induction qHTS against the NCATS CANVASS Library (AID 1347360)
# In short: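 HPAF-II cells (500/well, DMEM + 10% FBS) were exposed to compounds for 18 hours at 37 degrees C. Caspase-3/7 activity was then read by Caspase-Glo 3/7 luminescence after 15 min at room temperature.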
# [5] = HEK293 12hr Apoptosis Induction qHTS against the NCATS CANVASS Library (AID 1347361)
# In short: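 Read-out: Caspase-Glo 3/7 luminescence (DEVD substrate), 15 min RT. Preceded by 12 h compound exposure of HEK293, 500 cells/well, 11-pt qHTS titration; doxorubicin titration as control.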
# [6] = molecular target: Luciferin 4-monooxygenase (Photinus pyralis) (UniProt P08659); test: Firefly luciferase counterscreen qHTS: Assay Interference Panel against the NCATS CANVASS Library (AID 1347363); also: potency is read from the fitted curve at half-maximal effect
# Chain of Luciferin 4-monooxygenase (Photinus pyralis) (P08659 whole entry, looked up): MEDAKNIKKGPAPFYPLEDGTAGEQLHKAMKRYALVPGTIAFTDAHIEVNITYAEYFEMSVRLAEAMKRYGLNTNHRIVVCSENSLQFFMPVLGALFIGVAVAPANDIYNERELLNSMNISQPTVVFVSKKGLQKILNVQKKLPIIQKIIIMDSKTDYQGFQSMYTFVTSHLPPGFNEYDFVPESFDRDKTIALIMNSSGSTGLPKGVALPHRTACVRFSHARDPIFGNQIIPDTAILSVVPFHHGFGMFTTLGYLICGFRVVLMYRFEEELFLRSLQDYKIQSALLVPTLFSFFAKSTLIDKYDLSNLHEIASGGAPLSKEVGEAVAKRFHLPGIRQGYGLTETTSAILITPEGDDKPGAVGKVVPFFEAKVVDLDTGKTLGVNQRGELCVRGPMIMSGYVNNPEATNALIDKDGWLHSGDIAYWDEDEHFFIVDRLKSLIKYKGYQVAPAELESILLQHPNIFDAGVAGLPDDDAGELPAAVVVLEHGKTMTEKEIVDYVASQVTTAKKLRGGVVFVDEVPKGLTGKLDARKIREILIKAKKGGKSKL
# In short: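 Purified P. pyralis luciferase (0.04 ug/mL, 4x reagent) added to Tris-acetate buffer with 0.013 mM D-luciferin, 0.013 mM ATP and 13.3 mM Mg-acetate; compounds preincubated 15 min, then luminescence read after 5 min, RT.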
# [7] = qHTS for ATAD5 Agonist screened against the NCATS CANVASS Library (AID 1347367);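 also: luciferase reporter driven by ATAD5 which rises upon DNA damage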; also: potency is read from the fitted curve at half-maximal effect
# In short: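 HEK293T cells stably carrying an ATAD5-controlled luciferase reporter (2000 cells/well) attached for 5 hr, then received compounds in an 11-point series for 16hr at 37C. Luminescence was read after a 30 min room-temperature reagent step.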
# [8] = J3T Cancer Cell Toxicity qHTS against the NCATS CANVASS Library (AID 1347371); also: potency is read from the fitted curve at half-maximal effect
# In short: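 J3T dog glioma cells (500 cells/well) were exposed to compounds in an 11-point series for 72 hr at 37C, 5% CO2. Cytotoxicity was read as ATP content by CellTiterGlo luminescence.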
# [9] = molecular target: Nuclear receptor subfamily 1 group I member 3 (Homo sapiens) (UniProt Q14994); test: qHTS for Constitutive Androstane Receptor (CAR) Agonist screened against the NCATS CANVASS Library (AID 1347373);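 also: every well also contained 1.5 µM PK11195 alongside the test compound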; also: potency is read from the fitted curve at half-maximal effect
# Chain of Nuclear receptor subfamily 1 group I member 3 (Homo sapiens) (Q14994 whole entry, looked up): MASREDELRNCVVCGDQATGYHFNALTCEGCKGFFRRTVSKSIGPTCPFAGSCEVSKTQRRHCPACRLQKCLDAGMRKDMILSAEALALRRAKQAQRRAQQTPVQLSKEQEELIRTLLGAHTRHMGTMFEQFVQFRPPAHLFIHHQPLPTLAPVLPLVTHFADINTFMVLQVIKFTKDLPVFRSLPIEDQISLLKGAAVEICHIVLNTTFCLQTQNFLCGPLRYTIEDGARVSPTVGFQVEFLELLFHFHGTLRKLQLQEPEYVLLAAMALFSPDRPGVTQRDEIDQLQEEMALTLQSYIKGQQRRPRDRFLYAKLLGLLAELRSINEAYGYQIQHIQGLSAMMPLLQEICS
# In short: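 HepG2 cells stably expressing hCAR and a CYP2B6-2.2kb luciferase reporter were treated for 24hr at 37C with compounds (11-point qHTS) in the presence of 1.5uM PK11195. Reporter activation was read by ONE-Glo luminescence.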
# [10] = qHTS for Hypoxia signaling pathway (HIF-1) agonists against the NCATS CANVASS Library (AID 1347375)
# In short: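 HRE-bla ME-180 cells (beta-lactamase reporter under hypoxia responsive element) in 0.5% dialyzed FBS medium, 5 h at 37C, then compound 17 h, 11-point qHTS series. CCF4-AM FRET substrate 2 h RT; 460/530 nm emission read.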
# [11] = 10-beta competent E. coli microbial cell viability qHTS against the NCATS CANVASS Library (AID 1347376); also: series mostly up to about 46 µM
# In short: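 10-beta competent E. coli (0.9 OD culture diluted to 0.2 OD) exposed to compounds in an 11-point qHTS series, incubated overnight at 37C, 5% CO2. Viability read as ATP by BacTiter-Glo luminescence after 20 min at room temperature.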
# [12] = DH5-alpha competent E. coli microbial cell viability qHTS against the NCATS CANVASS Library (AID 1347377); conditions: outcome: dose series up to 46.1 µM unless noted
# In short: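 DH5-alpha E. coli suspension (0.9 OD culture diluted to 0.2 OD) exposed to compounds in an 11-point series, overnight at 37C, 5% CO2. Viability read as ATP by BacTiter-Glo luminescence after 20 min at room temperature.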
# [13] = Cytotoxicity qHTS for assessment of Hepg2 cells membrane integrity screened against the NCATS CANVASS Library (AID 1347387)
# In short: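 HepG2 cells (2000/well) attached overnight at 37C, then received compounds in an 11-point series at 0.59 nM - 46 uM final for 5 hr. LDH release was detected fluorometrically (ex 560/em 590 nm) with CytoTox-ONE reagent after 10 min at room temperature.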
# [14] = qHTS for activators of dead-cell proteases activity screened against the NCATS CANVASS Library (AID 1347392);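 also: luminescence from protease leaking out of membrane-damaged cells cleaving impermeant substrate; rising signal means more cytotoxicity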
# In short: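 HepG2 cells, 2000/well, attached 18 h at 37C, then exposed to compounds (11-point qHTS) for 5 h. Dead-cell protease release read as luminescence from cell-impermeant AAF-aminoluciferin substrate after 15 min at room temperature.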
# [15] = Redox Reaction Profiling qHTS: Assay Interference Panel against the NCATS CANVASS Library (AID 1347401); also: potency is read from the fitted curve at half-maximal effect
# In short: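 Compounds in 11-point series incubated with 5 uM resazurin and 200 uM DTT in 50 mM HEPES pH 7.3, 50 mM NaCl. Resorufin fluorescence (Ex 525/Em 598) read before and after 15 min in the dark.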
Structure (SMILES),outcome [1],outcome [2],outcome [3],outcome [4],outcome [5],Potency [6],Potency [7],Potency [8],Potency [9],outcome [10],outcome [11],outcome [12],outcome [13],outcome [14],Potency [15]
CC[C@]12C=CCN3CC[C@]4(C(=C(C(=O)OC)C1)Nc1ccccc14)[C@@H]32,inactive,inactive,inactive,inactive,inactive,inactive,inactive,inactive,inactive,inactive,inactive,inactive,inactive,inactive,inactive
CC[C@@H]1CN2CCc3c([nH]c4cccc(OC)c34)[C@@H]2C[C@@H]1/C(=C\OC)C(=O)OC,inactive,inactive,inactive,inactive,inactive,inactive,inactive,,inactive,inactive,inactive,inactive,inactive,inactive,
C=CC(C)(C)[C@@]12C[C@H]3C(=O)N/C(=C\c4cnc[nH]4)C(=O)N3[C@@H]1Nc1ccccc12,inactive,inactive,inactive,inactive,inactive,inactive,inactive,inactive,inactive,inactive,inactive,inactive,inactive,inactive,inactive
COC1C(O)C(C)OC(OC2C(Oc3cccc4c(O)c5c(=O)oc6ccc(C)c7c(=O)oc(c34)c5c67)OC(C)C(O)C2O)C1O (stereo unspecified),inactive,inactive,inactive,inactive,inactive,inactive,inactive,23.5 µM (active),inactive,,inactive,inactive,inactive,inactive,2.15 µM (active)
COC1=C(C2=C(OC)C(=O)c3cc4c(c(O)c3C2=O)C(=O)O[C@H](C)C4)C(=O)c2c(cc3c(c2O)C(=O)O[C@H](C)C3)C1=O,inactive,inactive,inactive,inactive,inactive,,inactive,inactive,inactive,inactive,inactive,inactive [at 15.4 µM],inactive,inactive,1.14 µM (active)
O[C@H]1C=C[C@@]23CCN(Cc4cc5c(cc42)OCO5)[C@@H]3C1,inactive,inactive,inactive,inactive,inactive,inactive,inactive,inactive,inactive,inactive,inactive,inactive,inactive,inactive,inactive
C=C[C@]12C=CCN3CC[C@@]4(c5ccccc5NC(=O)[C@@H]4C1)[C@@H]32,inactive,inactive,inactive,inactive,inactive,inactive,inactive,inactive,inactive,inactive,inactive,inactive,inactive,inactive,inactive
CCCCC1CC[C@H]2CCCC(CCC)N12 (stereo partly specified),inactive,inactive,inactive,inactive,inactive,inactive,inactive,inactive,inactive,inactive,inactive,inactive,inactive,inactive,inactive
CCCC[C@@H]1CC[C@H]2CCCC(CCCO)N12 (stereo partly specified),inactive,inactive,inactive,inactive,inactive,inactive,inactive,inactive,inactive,inactive,inactive,inactive,inactive,inactive,inactive
CO[C@H]([C@@H](C)[C@H]1O[C@]1(C)C[C@H](C)/C=C/C=C(\C)[C@H]1O[C@@H](CC(=O)O)CC[C@@H]1C)[C@@H](C)O,inactive,inactive,inactive,inactive,inactive,inactive,46.7 nM (active),0.0209 µM (active),0.105 µM (active),inactive,inactive,inactive,inactive,inactive,inactive
CO[C@H]1C[C@H](O[C@H]2[C@@H](O)C[C@H](O[C@H]3CC[C@]4(C=O)[C@H]5CC[C@]6(C)C(C7=CC(=O)OC7)CC[C@]6(O)[C@@H]5CC[C@]4(O)C3)O[C@@H]2C)O[C@H](C)[C@H]1O[C@H]1C[C@@H](OC)[C@@H](O[C@@H]2O[C@H](CO)[C@@H](O)[C@H](O)[C@H]2O)[C@@H](C)O1 (stereo partly specified),inactive,inactive,inactive,inactive,inactive,inactive,inactive,0.332 µM (active),inactive,inactive,inactive,inactive,inactive,inactive,inactive
C[C@]12CC(O)C3[C@@H](CC[C@@H]4C[C@@H](O)CC[C@]34CO)[C@@]1(O)CC[C@@H]2C1=CC(=O)OC1 (stereo partly specified),inactive,inactive,inactive,inactive,inactive,inactive,inactive,10.5 µM (active),inactive,inactive,inactive,inactive,inactive,inactive,inactive
C/C=C1/CN2C3CC1C1=CCC(=O)N4c5ccccc5[C@@]3(C[C@@H]2C2=C[C@H]3C5CC6N(CC[C@@]67c6ccccc6N(C2=O)[C@@H]37)C/C5=C/C)[C@H]14 (stereo partly specified),,inactive,,inactive,,inactive,inactive,23.5 µM (active),inactive,inactive,inactive,,inactive,inactive,inactive
CO[C@@]12c3c(C)cc(O)c4c(=O)occ(c34)C(=O)[C@@H]1[C@]13COC(=O)c4c(O)cc(C)c(c41)C(=O)[C@H]2[C@@H]3OC(C)=O,inactive,inactive,inactive,inactive,inactive,inactive,inactive,inactive,inactive,inactive,inactive,inactive,inactive,inactive,inactive
C[C@]12CCC3[C@@H](CC[C@@H]4C[C@@H](O)CC[C@]34CO)[C@@]1(O)CC[C@@H]2C1=CC(=O)OC1 (stereo partly specified),inactive,inactive,inactive,inactive,inactive,inactive,inactive,2.96 µM (active),inactive,inactive,inactive,inactive,inactive,inactive,inactive
C/C=C(\C)C(=O)O[C@@H]1[C@@H](O)[C@@H]2O[C@H]3[C@H](O[C@@H](CCCCC)CCCCCCC(=O)CCC(=O)OC[C@@H](O2)[C@H]1OC(=O)/C=C/c1ccccc1)O[C@H](C)[C@H](OC(C)=O)[C@@H]3O,inactive,inactive,inactive,inactive,inactive,inactive,inactive,inactive,inactive,inactive,inactive,inactive,inactive,inactive,inactive
CC(C)CC1C(=O)O[C@H](C(C)C)C(=O)N(C)C(CC(C)C)C(=O)O[C@@H](C(C)C)C(=O)N(C)C(CC(C)C)C(=O)O[C@H](C(C)C)C(=O)N(C)C(CC(C)C)C(=O)O[C@@H](C(C)C)C(=O)N1C (stereo partly specified),inactive,inactive,,inactive,inactive,inactive,inactive,inactive,inactive,inactive,inactive,inactive,inactive,inactive,inactive
CO[C@@H](/C=C/CC/C=C/C(=O)O)[C@@H](O)[C@H](C)/C=C(\C)[C@H](O)[C@H](C)C(=O)CCCC1CC(=O)NC(=O)C1,inactive,inactive,inactive,inactive,inactive,inactive,inactive,inactive,inactive,inactive,inactive,inactive,inactive,inactive,inactive
CC[C@H](C)[C@H]1NC(=O)[C@@H](NC(=O)C(C)[C@H](O)C(C)C)[C@@H](C)OC(=O)C2COC(=O)CNC(=O)/C=C\[C@]3(CO3)[C@@H](C)Oc3ccc(cc3)[C@H](NC1=O)C(=O)N(C)C(Cc1ccccc1)C(=O)NC(C(C)O)C(=O)N2 (stereo partly specified) (X2-T[d(aIle)][X3][ξNMeF][ξT][ξS]; ester 1-C; linker 3-6 via G),inactive,inactive,inactive,inactive,inactive,inactive,inactive,inactive,inactive,inactive,inactive,inactive,inactive,inactive,inactive
C/C=C/[C@@H]1[C@H]2C[C@@H](C)CC[C@@H]2C(C)=C[C@H]1C(=O)c1c(O)c(-c2ccc(O)cc2)c[nH]c1=O,inactive,inactive,inactive,inactive,inactive,inactive,inactive,inactive,inactive,inactive,inactive,inactive,inactive,inactive,inactive
c1ccc2nc3c(cc2c1)[nH]c1ccccc13,inactive,inactive,inactive,inactive,inactive,1.72 µM (active),inactive,inactive,18.6 µM (active),inactive,inactive,inactive,inactive,inactive,inactive
